Compounds with a hit are over-represented: about 3.5% of the library has one in this group of screens.
Tau FP inhib: tau fibrillization inhibition (FP); K18 P301L tau heparin fibrillization, Alexa594 FP, 6 h; Potency, µM (highest dose often 57.7 µM), hits mostly inhibitors; 0.39% of 280,000 active; AID 1468; further: nearly all actives have a fitted effect of over 55% in size
Target sequence (P10636 561-689 P618L limits assumed): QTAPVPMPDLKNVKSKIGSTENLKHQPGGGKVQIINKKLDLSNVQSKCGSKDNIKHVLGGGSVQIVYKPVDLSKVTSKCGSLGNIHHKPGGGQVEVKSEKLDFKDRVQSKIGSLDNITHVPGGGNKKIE
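Human K18 P301L fragment (15 uM unlabeled plus 0.24 uM Alexa 594-labeled) in 100 mM sodium acetate pH 7 with compound, aggregation induced by 20 uM heparin for 6 hr at 37 C. ThT (30 uM) added for 1 hr, then Alexa 594 FP read.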
Tau ThT inhib: inhibitors of human tau fibril formation, thioflavin T binding; P10636; recombinant tau K18 P301L, heparin-induced fibrillization, ThT fluorescence; Potency, µM (highest dose often 57.4 µM), most hits filed as inhibitors; 2.1% of 270,000 active; further: nearly all actives have a fitted effect of over 55% in size
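Using a mix of unlabeled (15 uM) and Alexa 594-labeled (0.24 uM) tau K18 P301L, heparin-triggered fibrillization over 6 hr at 37 C was scored by ThT fluorescence.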
JMJD2E inh: blocks human JMJD2E demethylase activity | Potency, µM (highest dose often 57.1 µM), most hits filed as inhibitors | B2RXH2 | AID 2147 | JMJD2E catalytic domain, FDH-coupled NADH fluorescence (FDH is formaldehyde dehydrogenase) | 1.6% of 230,000 active; active means well fitted inhibition curve with a large enough effect, not every such curve was filed as active; inconclusive means small, poorly fitted or top-dose-only effect, or another doubt; inactive means no such curve, though single readings can be large or run the other way; further: nearly all actives have a fitted effect of over 50% in size
Target sequence (B2RXH2 1-337 limits assumed): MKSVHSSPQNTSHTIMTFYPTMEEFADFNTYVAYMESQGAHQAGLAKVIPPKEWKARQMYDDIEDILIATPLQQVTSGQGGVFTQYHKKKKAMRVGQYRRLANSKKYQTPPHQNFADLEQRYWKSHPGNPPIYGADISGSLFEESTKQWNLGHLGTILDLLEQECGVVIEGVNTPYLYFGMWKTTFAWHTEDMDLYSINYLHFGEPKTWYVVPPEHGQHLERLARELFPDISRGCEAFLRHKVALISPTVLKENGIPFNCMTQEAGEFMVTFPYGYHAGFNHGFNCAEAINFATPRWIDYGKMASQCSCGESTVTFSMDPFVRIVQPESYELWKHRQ
TRb SRC2 PPI: TRbeta-SRC2 interaction inhibition. P10828. TRbeta-SRC2 peptide binding, fluorescence polarization; receptor liganded with 1 µM T3. Potency, µM (top dose mostly 106 µM), hits mostly inhibitors. 0.065% of 280,000 active. AID 1469; further: nearly all actives have a fitted effect of over 50% in size
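Fluorescence polarization of 20 nM Texas Red SRC2 peptide (20-aa NR interaction domain) bound to 0.6 uM human TRb ligand-binding domain, with 1 uM T3, after 5 hr at ambient temperature; inhibition seen as decreased polarization.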
TexasRed fluor: Texas Red fluorescence interference in TRb-SRC2 counter-screen; Potency, µM (titrated, usually from 106 µM); TRb/SRC2 Texas Red total fluorescence interference; 0.29% of 280,000 active; active means well fitted curve in either direction with a large enough effect; inconclusive means small, poorly fitted or top-dose-only effect
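Flags fluorescent or light-absorbing compounds by total fluorescence, S + 2P, at 555 nm excitation and 632 nm emission. Mixture: 20 nM Texas Red SRC2 peptide, 0.6 uM human TRb LBD, 1 uM T3, 5% DMSO; compound exposure 5 h at ambient temperature.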
Tau fluor cs: counter-screen for tau fibril formation inhibitors | 0.93% of 280,000 active | tau K18 P301L Alexa594 fluorescence, heparin fibrillization | AID 1463 | Potency, µM (doses to about 57.7 µM); further: nearly all actives have a fitted effect of over 55% in size
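Human tau K18 P301L (15 uM unlabeled, 0.24 uM Alexa 594-labeled) in 100 mM sodium acetate pH 7 with 20 uM heparin, 6 hr at 37 C. ThT 30 uM added, 1 hr ambient; Alexa 594 FP and total fluorescence read at 555/632 nm.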
Hits are given with their value; i = inactive; ? = inconclusive; nt = no result shown; [ ] = remark or other dose. Unless noted, the call rests on the fitted dose curve; in most records, active means well fitted curve in the direction sought with a large enough effect; inconclusive means small, poorly fitted or top-dose-only effect, or another doubt; inactive means no such curve, though single readings can be large; an effect the other way counts as inactive or inconclusive.

SMILES	Tau FP inhib	Tau ThT inhib	JMJD2E inh	TRb SRC2 PPI	TexasRed fluor	Tau fluor cs
COC(=O)c1c(C)n(-c2ccccc2)c2ccc(O)cc12	i	?	?	i	i	i
Cc1cc(C)nc(Sc2nc(Nc3ccccc3)nc(Sc3nc(C)cc(C)n3)n2)n1	i	i	i	i	i	i
Cc1ccc(CNC(=O)CCCCCn2c(=O)c3sccc3n(CC(=O)Nc3ccc(C)c(F)c3)c2=O)cc1	?	i	nt	i	i	i
Cc1oc(-c2ccc(C(=O)Nc3cccc(C(F)(F)F)c3)cc2)nc1CSc1ccccc1	14µM	i	nt	i	i	?
O=[N+]([O-])c1c(Nc2ccccc2)ccc2nonc12	i	i	i	i	i	i
COc1c(O)cc2c(=O)oc3c(OC)c(O)cc4c(=O)oc1c2c34	i	?	7.08µM	i	i	i
CO[C@H]1C=CO[C@@]2(C)Oc3c(C)c(O)c4c(O)c(c(C=NN5CCN(C6CCCC6)CC5)c(O)c4c3C2=O)NC(=O)C(C)=CC=C[C@H](C)[C@H](O)[C@@H](C)[C@@H](O)[C@@H](C)[C@H](OC(C)=O)[C@@H]1C	i	18µM	?	i	i	i
Nc1ccc(C(=O)N/N=C\c2cc(N=Nc3cccc4ccccc34)ccc2O)cc1	i	3.2µM	?	i	i	?
Cn1c(/C=N/Nc2nc3ccccc3[nH]2)nc2ccccc21	i	4µM	i	i	i	?
COc1ccc(-c2n[nH]c(C)c2-c2ccc(Cl)cc2)c(O)c1OC	i	?	i	i	i	i
CCN(CC)S(=O)(=O)c1cccc(NN=c2c(=O)c3ccccc3c2=O)c1	i	?	?	i	i	i
COCCNC(=O)C1CC2Cn3c(nc4cc5ccccc5cc43)C2N1C (configuration not stated)	i	i	?	i	i	i
O=C(CCCNC(=O)/C(=C/c1ccccc1F)NC(=O)c1ccccc1)OCc1ccccc1	i	i	i	i	i	i
COc1cc(OC)c(-c2cc(C(=O)NCc3ccc(F)cc3)c3c(-c4ccccc4)[nH]nc3n2)cc1OC	i	?	nt	i	3.55µM[quencher]	?
O=C(Nc1ccc(N=Nc2ccccc2)cc1)c1cccc(Cl)c1	i	3.16µM	i	i	i	i
CCCCC(=O)Nc1sc2c(c1C(=O)OCC)CCC(C=O)=C2Cl	i	25µM	i	i	i	i
COC(=O)c1cccc(NC(=S)Nc2ccc(Cl)c(Cl)c2)c1	?	i	i	i	i	20µM[quencher]
N#C/C(=C\c1ccccc1)c1ccccn1	i	i	i	i	i	i
CCN(CC)c1cc(C)c2cc(NC(=O)/C=C/c3ccc(C)cc3)ccc2n1	i	?	nt	i	i	15.8µM[quencher]
O=C(/C=C/c1ccc(O)cc1)c1ccccc1	i	i	i	i	i	i
COCCN1C=C2C(=O)C(C)(OC(=O)CCC(=O)OC)C(=O)C(Br)=C2C=C1c1ccc(OC)cc1 (configuration not stated)	i[11.6 µM]	i[11.5 µM]	?	i[11.2 µM]	i[11.2 µM]	i[11.6 µM]
COc1ccccc1CNC(=S)Nc1ccc2nc(N3CCN(C)CC3)cc(C)c2c1	?	?	?	i	i	20µM[quencher]
CCn1cc(S(=O)(=O)c2cccc(Cl)c2)c(=O)c2cc(F)c(N3CCN(c4ccccc4)CC3)cc21	i	?	nt	i	i	i
COc1ccc(/C=N\Nc2ccccc2[N+](=O)[O-])c(C(=O)O)c1OC	i	?	i	i	i	i
Cc1[nH]nc(-c2ccc(O)cc2O)c1-c1ccc(Cl)cc1	?	i	i	i	i	22µM[quencher]
SMILES	Tau FP inhib	Tau ThT inhib	JMJD2E inh	TRb SRC2 PPI	TexasRed fluor	Tau fluor cs
CC1=NNC(=O)C1C(c1ccc(Cl)cc1)C(C#N)C#N (configuration not stated)	i	i	i	i	i	i
c1ccc(C2Oc3ccccc3C3CC(c4cccs4)=NN32)cc1 (configuration not stated)	i	?	i	i	i	i
CCC(C)C(=O)Nc1nc(C)c(-c2csc(Nc3ccc(Cl)cc3)n2)s1 (configuration not stated)	i	?	i	i	i	14µM[quencher]
Cc1nn(-c2ccccc2)c(C)c1NC(=O)COc1ccc(C#N)cc1	i	i	i	i	i	i
CCCOC(=O)c1ccc(Oc2cn[nH]c2-c2ccc(OCC(=O)NN)cc2O)cc1	i	i	?	i	i	28µM[quencher]
CC(C)CC(NC(=O)c1ccc(Cl)cc1Cl)C(=O)O (configuration not stated)	i	i	i	i	i	i
CCOC(=O)c1oc2cc(OC(C)=O)ccc2c(=O)c1-c1ccc(OC)c(OC)c1	nt	nt	i	i	i	nt
O=C(CSc1cnc2ccccc2n1)c1ccc(F)cc1	i	14µM	i	i	i	i
CN(C)/C=C/c1c([N+](=O)[O-])c2ccc(O)cc2n1-c1ccccc1	?	13µM	?	i	i	16µM[quencher]
CCC(=Nc1ccc(N)cc1)C1=C(O)C(C(=O)OC)C(C)(C)CC1=O (configuration not stated)	14µM	7.1µM	8.9µM	28µM	45µM[fluorescent]	?
COc1ccc(NC(=S)N(CCCN2CCCC2)Cc2cccs2)cc1	?	i	i	i	i	i
COCCN1C(=O)C(O)=C(C(=O)c2cccs2)C1c1ccccc1 (configuration not stated)	i	i	i	i	i	i
Cc1ccc(-c2ccc(/C=C3\SC(N4CCOCC4)=NC3=O)o2)cc1	i	13µM	i	i	i	?
Fc1ccc(C2CCCN2Cc2nc(-c3cnccn3)no2)cc1 (configuration not stated)	i	i	i	i	i	i
O=S(c1ccc(Cl)cc1)c1cc(Cl)c(Cl)cc1Cl (configuration not stated)	nt	nt	nt	i	i	nt
CCOc1ccc(CC2NCCc3cc(OCC)c(OCC)cc32)cc1OCC (configuration not stated)	?	?	35µM	i	i	i
Cc1ccc(O)c(N=Cc2cc(Cc3ccccc3)cc([N+](=O)[O-])c2O)c1	?	8.91µM	28.2µM	i	i	?
Cc1[nH][nH]c(=O)c1C(c1c(C)[nH][nH]c1=O)c1cn(Cc2ccc(Cl)c(Cl)c2)c2ccccc12	?	10µM	i	?	i	?
COc1ccc2c(c1)C(=O)[C@@H](OC(=O)NCc1ccco1)[C@H](c1ccc(OC)c(Br)c1)O2	i	i	i	i	i	i
CCOc1cc(/C=N\NC(=O)Cc2ccccc2)ccc1OCC(=O)Nc1ccc(C)c(C)c1	i	i	i	i	i	i
Cc1cc(C)nc(SCc2cc(=O)c(OC(=O)c3ccc(S(=O)(=O)N4CCCC4)cc3)co2)n1	i	i	i	i	i	i
CSC1=NSC2=NC(=O)/C(=C\c3coc4ccccc4c3=O)C(=N)N12	?	14µM	?	i	i	?
COC(=O)N/N=C/c1cc(Br)ccc1O	i	?	?	i	i	i
O=C(CCn1cnc2onc(-c3ccc(F)cc3)c2c1=O)Nc1ccc(F)c(Cl)c1	28µM	i	nt	i	i	?
Cc1cccc(/N=C/c2nc(-c3ccccc3Br)oc2O)n1	i	?	i	i	i	?
COc1cc(C(c2c(C)[nH][nH]c2=O)c2c(C)[nH][nH]c2=O)cc([N+](=O)[O-])c1O	?	14µM	i	i	i	i
O=C(NCc1ccco1)c1ccc2ccccc2c1	?	i	i	i	i	i
Cc1ccc(-c2cc(C(=O)NCCCn3ccnc3)c3cc(Br)ccc3n2)o1	i	?	?	i	i	i
CCOc1ccc2c(=O)c(Oc3ccccc3)c(C)oc2c1	i	i	i	i	i	i

Screening results from PubChem.
